Data taken from article PMC4336329 (PLoS ONE, 2015).
Out of some 310,000 compounds screened, about 14,000 (4.5%) showed an effect of 50% or more. The effect is printed as a negative number. What follows is part of a selection rich in strong results, with near analogues and random picks from the rest.
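Note: peak tail current of the secondary pulse compared with the same well before compound.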

The compounds below were run against human ether-à-go-go-related gene (hERG) potassium channel (human, UniProt Q12809) (assay: primary screen, population patch clamp on CHO cells stably expressing hERG; higher = less effect of the substance).
human ether-à-go-go-related gene (hERG) potassium channel, sequence (Q12809 whole entry, looked up): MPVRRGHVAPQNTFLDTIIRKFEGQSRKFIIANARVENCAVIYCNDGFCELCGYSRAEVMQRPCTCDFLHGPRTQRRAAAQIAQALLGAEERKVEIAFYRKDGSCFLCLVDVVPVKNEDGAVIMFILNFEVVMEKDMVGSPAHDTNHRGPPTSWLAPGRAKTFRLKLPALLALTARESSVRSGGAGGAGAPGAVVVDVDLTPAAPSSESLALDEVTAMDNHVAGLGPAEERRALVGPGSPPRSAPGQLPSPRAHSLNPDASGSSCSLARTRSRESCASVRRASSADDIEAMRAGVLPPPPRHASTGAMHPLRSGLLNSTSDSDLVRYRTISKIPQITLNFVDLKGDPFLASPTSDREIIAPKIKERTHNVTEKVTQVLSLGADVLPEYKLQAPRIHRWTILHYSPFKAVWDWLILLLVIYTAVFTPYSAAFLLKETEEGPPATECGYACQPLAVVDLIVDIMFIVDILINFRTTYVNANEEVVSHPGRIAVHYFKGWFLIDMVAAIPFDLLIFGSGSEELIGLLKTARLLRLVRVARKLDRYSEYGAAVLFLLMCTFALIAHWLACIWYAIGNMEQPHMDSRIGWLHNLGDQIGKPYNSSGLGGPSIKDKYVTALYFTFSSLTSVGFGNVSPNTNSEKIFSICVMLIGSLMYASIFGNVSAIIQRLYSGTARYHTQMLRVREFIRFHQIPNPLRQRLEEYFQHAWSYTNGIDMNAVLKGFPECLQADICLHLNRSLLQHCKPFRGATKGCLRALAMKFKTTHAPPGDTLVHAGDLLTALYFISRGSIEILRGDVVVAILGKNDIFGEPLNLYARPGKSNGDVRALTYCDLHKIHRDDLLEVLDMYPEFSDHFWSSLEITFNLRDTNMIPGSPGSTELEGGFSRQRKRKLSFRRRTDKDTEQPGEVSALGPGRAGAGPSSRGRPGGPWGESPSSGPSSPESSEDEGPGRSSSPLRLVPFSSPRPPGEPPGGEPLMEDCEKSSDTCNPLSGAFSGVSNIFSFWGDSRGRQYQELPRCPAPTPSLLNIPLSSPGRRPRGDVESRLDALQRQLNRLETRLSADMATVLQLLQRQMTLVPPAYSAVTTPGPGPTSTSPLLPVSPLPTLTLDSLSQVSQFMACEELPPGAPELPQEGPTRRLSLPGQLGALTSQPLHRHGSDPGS
In the case of `O=C(NCc1ccncc1)C1CCCN(S(=O)(=O)c2ccc(Br)cc2)C1` (stereo not shown), the “hERG current change (%, negative = inhibition) at 10uM” value was -77.5%.
`CCN(CC)CCOc1nnc(-c2ccc(C)cc2)c2ccccc12` was tested, and the “hERG current change (%, negative = inhibition) at 10uM” value was -67.7%.
With `Cc1c(Cl)cccc1-c1ccc(CNCc2ccccn2)o1.Cl` the “hERG current change (%, negative = inhibition) at 10uM” value was 8.15%.
For `Cc1cn2c(-c3ccc(Cl)cc3)nnc2s1`, the “hERG current change (%, negative = inhibition) at 10uM” value was -33.3%.
`COc1ccc(C(=O)N[C@H]2CCCCNC2=O)cc1OC1CCN(C(C)C)CC1` was tested, and the “hERG current change (%, negative = inhibition) at 10uM” value was 15.3%.
With `O=C(O)COCC(=O)NC1CCN(Cc2ccccc2)CC1` the “hERG current change (%, negative = inhibition) at 10uM” value was 12.5%.
`COc1ccc(Cl)cc1NC(=O)CN(C)C(=O)c1cc(=O)c2ccccc2o1` was tested, and the “hERG current change (%, negative = inhibition) at 10uM” value was -28%.
In the case of `COc1ccc(-c2cc(=O)oc3c(C)c(OCC(=O)NCCCn4ccnc4)ccc23)cc1`, the “hERG current change (%, negative = inhibition) at 10uM” value was -63.8%.
In the case of `O=C(CN1C(=O)COc2ccccc21)NCCN1CCOCC1`, the “hERG current change (%, negative = inhibition) at 10uM” value was 11.3%.
With `c1cn(CCCNc2ncnc3sc4c(c23)CCC4)cn1` the “hERG current change (%, negative = inhibition) at 10uM” value was -37.5%.
For `O=C(CN1CCN(CC(=O)Nc2ccccc2C(F)(F)F)CC1)Nc1ccccc1F`, the “hERG current change (%, negative = inhibition) at 10uM” value was -30.2%.
`COc1ccc(C(=O)NCCCN2CCOCC2)cc1` was tested, and the “hERG current change (%, negative = inhibition) at 10uM” value was -1.82%.
`Cc1cc(Cl)ccc1NC(=O)CSc1nnc(-c2ccncc2)n1Cc1ccco1` was tested, and the “hERG current change (%, negative = inhibition) at 10uM” value was -52.8%.
`Cc1nc(N2CCN(c3ccccn3)CC2)c2c(C)c(C(=O)Nc3c(F)cc(F)cc3Br)sc2n1` was tested, and the “hERG current change (%, negative = inhibition) at 10uM” value was -14.4%.
For `C=CCn1c(O)c(C=NCCCOc2ccc(CC)cc2)c(=O)[nH]c1=S`, the “hERG current change (%, negative = inhibition) at 10uM” value was 21.8%.
With `O=C(c1ccc(Cl)c(S(=O)(=O)N2CCCCCC2)c1)N1CCN(c2ccccn2)CC1` the “hERG current change (%, negative = inhibition) at 10uM” value was -63.6%.
With `COC(=O)CSc1nnc(C)c(=O)[nH]1` the “hERG current change (%, negative = inhibition) at 10uM” value was 2%.
In the case of `Clc1cccc(-c2sc(Nc3ccccc3)n[n+]2-c2ccccc2)c1Cl.[Cl-]`, the “hERG current change (%, negative = inhibition) at 10uM” value was 5.53%.
With `CCOc1ccc(NC(=O)CN(C)C(=O)c2cc(S(=O)(=O)N(C)C)ccc2N2CCCC2)cc1OCC` the “hERG current change (%, negative = inhibition) at 10uM” value was 6.11%.
`O=C(Nc1ccc([N+](=O)[O-])cc1)/C(=C/c1cccc([N+](=O)[O-])c1)NC(=O)C1CCCCC1` was tested, and the “hERG current change (%, negative = inhibition) at 10uM” value was -69%.
In the case of `Cn1c(SCC(=O)N2CCN(c3ccccc3)CC2)nnc1-c1ccccc1`, the “hERG current change (%, negative = inhibition) at 10uM” value was -11.2%.
With `O=c1ccnc(Nc2ccc(Cl)cc2)[nH]1` the “hERG current change (%, negative = inhibition) at 10uM” value was -10.3%.
In the case of `CCn1c(=N)c(C(=O)NCCCOC)cc2c(=O)n3cccc(C)c3nc21`, the “hERG current change (%, negative = inhibition) at 10uM” value was -61.4%.
For `Cc1cccc(C)c1NC(=O)CSc1nnnn1C`, the “hERG current change (%, negative = inhibition) at 10uM” value was -1.61%.
`COc1ccc(N2C(=O)NC(=O)/C(=C\c3ccc([N+](=O)[O-])s3)C2=O)cc1` was tested, and the “hERG current change (%, negative = inhibition) at 10uM” value was 13.3%.
With `COc1ccc(C(=O)NC2CC2)cc1OC1CCN(Cc2ccc(SC)cc2)CC1` the “hERG current change (%, negative = inhibition) at 10uM” value was -88.7%.
`Cc1cc(-c2ccc(Cl)cc2)n2nc(C)cc2n1` was tested, and the “hERG current change (%, negative = inhibition) at 10uM” value was 4.45%.
With `O=C(CNC(=O)c1ccccc1Cl)NC1CCN(Cc2ccccc2)CC1` the “hERG current change (%, negative = inhibition) at 10uM” value was 13.1%.
In the case of `CS(=O)(=O)N1CCCC(C(=O)NCc2ccc(F)cc2Cl)C1` (stereo not shown), the “hERG current change (%, negative = inhibition) at 10uM” value was 2.22%.
In the case of `Cl.Fc1ccc(COc2ccccc2CNCc2ccncc2)cc1`, the “hERG current change (%, negative = inhibition) at 10uM” value was -32.6%.
`Cc1ccc(NN2C(=O)C=C(c3ccc(Cl)cc3)C2=O)cc1` was tested, and the “hERG current change (%, negative = inhibition) at 10uM” value was 13.9%.
`Cc1ccc(C(O)(COC(=O)C(C)C)COC(=O)C(C)C)c(O)c1` was tested, and the “hERG current change (%, negative = inhibition) at 10uM” value was 3.76%.
In the case of `Cc1ccc(NCN2C(=O)C3CC=CCC3C2=O)cc1` (stereo not shown), the “hERG current change (%, negative = inhibition) at 10uM” value was 2.67%.
`O=C(CN1C(=O)NC2(CCCCC2)C1=O)N1CCN(S(=O)(=O)c2cccc(F)c2)CC1` was tested, and the “hERG current change (%, negative = inhibition) at 10uM” value was -61.8%.
`CN(C(=O)CSc1nc2cc([N+](=O)[O-])ccc2n1-c1ccc(F)cc1)C1CCS(=O)(=O)C1` (stereo not shown) was tested, and the “hERG current change (%, negative = inhibition) at 10uM” value was 2.56%.
With `O=[N+]([O-])c1ccc(NCc2ccc(Cl)cc2)nc1` the “hERG current change (%, negative = inhibition) at 10uM” value was 0.977%.
For `CCCCCn1c(=O)c(C(=O)OCC)c(O)c2ccccc21`, the “hERG current change (%, negative = inhibition) at 10uM” value was -64%.
`Cc1ccc(Nc2nc(N)nc(CN3CCC(C)CC3)n2)c(C)c1` was tested, and the “hERG current change (%, negative = inhibition) at 10uM” value was -57.8%.
For `CCN1CCN(C(=S)c2ccc(O)cc2)CC1`, the “hERG current change (%, negative = inhibition) at 10uM” value was 11%.
For `CCCN1CCC(NC(=O)Nc2ccc([N+](=O)[O-])cc2)CC1`, the “hERG current change (%, negative = inhibition) at 10uM” value was -32.2%.
For `Cc1ccc(NC(=O)c2cccc(N3C(=O)CCC3=O)c2)nc1`, the “hERG current change (%, negative = inhibition) at 10uM” value was 3.86%.
`Cl.NC1C=CC=C(C(=O)O)C1` (stereo not shown) was tested, and the “hERG current change (%, negative = inhibition) at 10uM” value was 3.23%.
For `CCN1CCN(C(=O)CN(c2cc(OC)ccc2OC)S(C)(=O)=O)CC1`, the “hERG current change (%, negative = inhibition) at 10uM” value was 16.2%.
